# Sampled rows, rich in hits. Any-hit rate of the full collection: about 13%.
# ALDH1A1 block: qHTS Assay for Inhibitors of Aldehyde Dehydrogenase 1 (ALDH1A1) | Aldehyde dehydrogenase 1A1 (Homo sapiens), P00352 | Purified ALDH1A1, NADH fluorescence, propionaldehyde substrate | Potency, µM (highest dose often 75.3 µM), without a hit: at the top dose activity, negative = inhibition, usual class: inhibitors | actives 7.3% (n = 220,000); active means well fitted inhibition curve with a large enough effect, not every such curve was filed as active; inconclusive means small, poorly fitted or top-dose-only effect, or another doubt; inactive means no such curve, though single readings can be large or run the other way;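 further: potency means the concentration at half of the fitted maximal effect; plate controls were no enzyme wells and a reference inhibitor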
# Target sequence (P00352 whole entry, looked up): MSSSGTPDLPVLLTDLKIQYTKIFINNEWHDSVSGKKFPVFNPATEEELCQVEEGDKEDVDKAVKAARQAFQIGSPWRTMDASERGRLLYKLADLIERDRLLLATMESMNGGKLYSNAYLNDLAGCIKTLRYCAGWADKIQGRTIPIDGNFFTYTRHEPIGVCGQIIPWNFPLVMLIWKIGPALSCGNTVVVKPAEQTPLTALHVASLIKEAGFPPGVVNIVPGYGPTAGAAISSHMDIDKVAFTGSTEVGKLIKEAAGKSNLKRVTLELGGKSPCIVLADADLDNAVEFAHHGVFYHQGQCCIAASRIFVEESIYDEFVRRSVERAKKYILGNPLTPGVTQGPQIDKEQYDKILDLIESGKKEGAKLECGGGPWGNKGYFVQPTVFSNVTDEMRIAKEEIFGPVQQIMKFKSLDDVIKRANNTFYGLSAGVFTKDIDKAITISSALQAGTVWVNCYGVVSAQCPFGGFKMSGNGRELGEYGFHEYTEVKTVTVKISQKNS
# Lamin A splicing: qHTS Assay for Modulators of Lamin A Splicing; HeLa LMNA splicing GFP/RFP minigene ratio, 48 h; AID 1487, 2009; actives 0.01% (n = 200,000); Potency, µM (series often up to 46.1 µM), for the others: at the top dose ratio change, negative = inhibition, most hits filed as inhibitors; active means well fitted inhibition curve with a large enough effect in the signal ratio, with a control signal flat, not every such curve was filed as active; inconclusive means small, poorly fitted or top-dose-only effect, or effect the other way, or a change in a side signal; the % refers to the signal ratio; further: potency means the concentration at half of the fitted maximal effect; on the % scale 0 is the no-effect control and ±100 the full control effect
#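 S3 HeLa stable clones carrying a lamin A-EGFP splicing minigene plus DsRed2 were seeded at 600 cells/well in Opti-MEM with 2% FBS, pin-dosed and incubated 48 h at 37°C. Acumen cytometry (488 nm) gave the GFP/RFP total-intensity ratio.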
# Sfp PPTase inh: qHTS Assay for Inhibitors of Bacillus subtilis Sfp phosphopantetheinyl transferase (PPTase) | actives 3.5% (n = 310,000) | Biochemical Sfp PPTase activity, qHTS | 4'-phosphopantetheinyl transferase ffp (Bacillus subtilis), Q9F4F7 | Potency, µM, without a hit: largest response in the series, negative = inhibition, hits mostly inhibitors;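 further: the enzyme is Sfp with the accession as filed and its product quenches rhodamine fluorescence; potency means the concentration at half of the fitted maximal effect; 0% = enzyme reaction without inhibitor and -100% = no enzyme wells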
#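 Fluorescence-quenching assay with 15 nM Sfp, 5 uM rhodamine-CoA and 12.5 uM BHQ-2-labelled ybbR peptide in pH 7.6 Hepes/MgCl2 buffer. Enzyme was pre-incubated with compound for 15 min at room temperature. Rate was taken from the 30-min fluorescence change (525/598 nm).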
# G9a inh: qHTS Assay for Inhibitors of Histone Lysine Methyltransferase G9a | Histone-lysine N-methyltransferase EHMT2 (Homo sapiens), Q96KQ7 | G9a H3K9 monomethylation, AlphaScreen, 2 h | Potency, µM (top dose mostly 102 µM), for the others: at the top dose activity, negative = inhibition, hits mostly inhibitors | actives 8.8% (n = 350,000) | AID 504332, 2011; further: potency means the concentration at half of the fitted maximal effect; on the % scale 0 is the no-effect control and ±100 the full control effect; nearly all actives have a fitted effect of over 75% in size
# Target sequence (Q96KQ7 913-1193 limits assumed): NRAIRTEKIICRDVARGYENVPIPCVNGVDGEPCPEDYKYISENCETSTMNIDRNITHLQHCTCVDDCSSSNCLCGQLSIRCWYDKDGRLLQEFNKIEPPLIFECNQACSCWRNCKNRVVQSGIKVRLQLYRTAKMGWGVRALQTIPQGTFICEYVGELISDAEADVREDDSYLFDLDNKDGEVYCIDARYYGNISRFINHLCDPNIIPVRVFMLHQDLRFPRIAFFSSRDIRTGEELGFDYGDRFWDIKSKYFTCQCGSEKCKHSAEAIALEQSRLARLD
#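 Methyltransferase reactions run at room temperature for 2 h (20 nM enzyme, 500 nM biotin-H3K9 peptide, 20 uM SAM) after a 15 min compound preincubation; product detected by AlphaScreen beads and anti-H3K9me1 antibody.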
# miR-21 reporter: qHTS Assay for Modulators of miRNAs and/orActivators of miR-21. HeLa miR-21 FLuc reporter, luciferase, 48 h. 340,000 tested, under 10 active. Potency, µM (series often up to 38.3 µM), for the others: top-dose activity change, positive = activation, usual class: activators;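 further: % of control where 0% means no effect; miR-21 action dims this reporter so a rising signal means less miR-21 action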
#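 Using DMEM plus 10% FBS, HeLa miR-21-FLuc cells are incubated with test compounds (final up to about 40uM) for 48 hours; firefly luciferase signal is then imaged following reagent-mediated lysis.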
# JMJD2E inh: qHTS Assay for Inhibitors of Human Jumonji Domain Containing 2E (JMJD2E); actives 1.6% (n = 230,000); JMJD2E catalytic domain, FDH-coupled NADH fluorescence (FDH is formaldehyde dehydrogenase); AID 2147, 2009; Potency, µM (highest dose often 57.1 µM), for inactives: at the top dose activity change, negative = inhibition, hits mostly inhibitors; Lysine-specific demethylase 4E (Homo sapiens), B2RXH2; active means well fitted inhibition curve with a large enough effect, not every such curve was filed as active; inconclusive means small, poorly fitted or top-dose-only effect, or another doubt; inactive means no such curve, though single readings can be large or run the other way;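 further: potency means the concentration at half of the fitted maximal effect; 0% = wells with enzyme and -100% = buffer wells without enzyme; nearly all actives have a fitted effect of over 50% in size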
# Active calls of the source: *; ? = inconclusive; . = no result given; ! = a repeat was not active; [ ] = another dose, or the depositor's remark. Unless noted, the call rests on the fitted dose curve; in most records, active means well fitted curve in the direction sought with a large enough effect; inconclusive means small, poorly fitted or top-dose-only effect, or another doubt; inactive means no such curve, though single readings can be large; an effect the other way counts as inactive or inconclusive.
SMILES,ALDH1A1 block,Lamin A splicing,Sfp PPTase inh,G9a inh,miR-21 reporter,JMJD2E inh
CN1c2ccccc2C(C)(C)C12CC(c1cccc(S(=O)(=O)N3CCCC3)c1)=NO2 (stereo not drawn),-10.4%,?,-2.7%,-10.5%[59 µM],19.2%,-2.7%
COC(=O)c1ccc(NC(=O)CSc2ncc3c(n2)-c2cc(Cl)ccc2N(Cc2ccccc2)S3(=O)=O)cc1,.,.,.,-2.1%[59 µM],6.0%,.
CCCOc1ccc(C2C(=O)N(C3CCCCC3)CC(=O)N2CCCOCC)cc1OC (stereo not drawn),?,8.9%,-1.9%,7.94µM*,-4.0%,?
Cc1ccc(C(=O)NCCN2C3=NC[C@H](Cc4ccc(O)cc4)N3C[C@H]2Cc2ccc(O)cc2)cc1Br,.,.,-24.6%,-6.0%[59 µM],1.1%,4.7%
CCOC(=O)c1ccc(NC(=O)CSc2nc(-c3ccc(F)cc3)cc(C(F)(F)F)c2C#N)cc1,.,.,.,-24.3%[59 µM],2.2%,.
C[C@@H](C(=O)Nc1ccc2ccccc2c1)[C@H]1C[C@]1(C)[C@H](NC(=O)c1cnccn1)c1ccccc1,11.2µM*,?,8.3%,-10.0%,3.5%,-2.9%
CCOc1ccccc1NC(=O)Cn1nnc(C(=O)NCc2ccc3c(c2)OCO3)c1N,.,.,-0.5%,9.7%,19.6%,.
O=C(NCc1ccccc1)C1CCN(C(=O)c2cnn(-c3ccccc3)c2-n2cccc2)CC1,.,.,.,-4.1%[59 µM],12.9%,.
COCCn1c(=O)c(CCc2ccccc2)nc2cnc(Oc3cccc(Cl)c3)nc21,14.1µM*,.,0.3%,-0.3%[12.7 µM],.,.
CC1=CC(c2ccccc2)n2nc(NC(=O)CCC(=O)O)nc2N1 (stereo not drawn),.,.,-25.8%,?,4.0%,?
C/C(=C\C(=O)c1cccnc1)Nc1ccc(C(=O)O)cc1,?,2.3%,1.3%,2.24µM*,-1.7%,-22.0%
COc1cc(/C=C(\C#N)C(=O)Nc2ccc(C(=O)O)cc2)ccc1OC(=O)c1cccc(F)c1,.,.,?,.,0.8%,.
C=CCn1c(COC)nnc1SCC(=O)c1ccc(F)cc1,11.2µM*,9.5%,?,3.55µM*,-23.1%,?
CCc1ccc(OCC(=O)N/N=C2\CC(=O)c3ccccc32)cc1,-8.1%,-13.3%,-4.0%,12.6µM*,-14.5%,1.5%
CCOC(=O)CC1C(=O)NCCN1S(=O)(=O)c1ccc(NC(C)=O)cc1 (stereo not drawn),.,.,10.1%,19.9%,-0.7%,.
CCCCCc1ccc(OCCCC[n+]2ccccc2)c(CCCCC)c1,12.7%,.,35.5µM*,?,?,-2.0%
O=C(NCc1ccc(F)cc1)c1ccc(CS(=O)(=O)c2ccc(Cl)cc2)o1,.,?,.,-0.7%[59 µM],20.3%,.
Cc1ccc(OCC(=O)c2cc(C)n(Cc3cccs3)c2C)c([N+](=O)[O-])n1,?,-9.5%[46 µM],-13.2%,?,6.9%,1.2%
CCC(C)C(NS(=O)(=O)c1ccc(C)cc1)C(=O)N1CCOCCOCCOCC1 (stereo not drawn),.,.,10.3%,4.3%,3.6%,.
CN1CCN(Cc2nc3c(c(=O)n(C)c(=O)n3C)n2CCCc2ccccc2)CC1,5.62µM*,5.8%,8.0%,21.8%[12.7 µM],-3.5%,-2.1%
COc1ccc(NCC(=O)N/N=C/C=C\c2ccccc2)cc1,9.46µM*,-13.2%,3.0%,28.2µM*,-16.9%,-3.8%
COc1cc(C(=O)OCC(=O)Nc2ccc(N3CCOCC3)cc2)ccc1OCC(C)C,.,.,.,6.31µM*,.,.
Cc1c(Cc2ccccc2)sc(NC(=O)/C=C/c2cccc3ccccc23)c1C(N)=O,?,?,-16.3%,20µM*,17.3%,-3.8%
CN(CC(=O)Nc1ccccc1Cl)CC(=O)N1CCc2ccccc21,.,.,.,21.1%[12.7 µM],.,.
O=C(NC1CC1)c1cc2cc3ccccc3nc2s1,.,.,-1.2%,.,-48.4%,.
SMILES,ALDH1A1 block,Lamin A splicing,Sfp PPTase inh,G9a inh,miR-21 reporter,JMJD2E inh
CC(C)(C)c1ccc(C(=O)C2CCCN(C(=O)c3ccccn3)C2)cc1 (stereo not drawn),.,.,-3.7%,.,15.6%,.
C=CCN1C(=O)c2ccc(C(=O)N(C)CC(=O)Nc3c(C)cccc3C)cc2C1=O,.,.,.,50.1µM*,.,.
CCOc1ccc(C(=O)NCCn2cc(SCC(=O)Nc3ccccc3)c3ccccc32)cc1,.,.,.,-34.0%[59 µM],?,.
Cc1cccc(C)c1Nc1nnc(SCC(=O)c2ccc3c(c2)NC(=O)CO3)s1,-2.9%,5.0%,9.7%,11.2µM*,-1.8%,-0.8%
COc1ccc2c(c1)c(CC(=O)O)c(C)n2Cc1ccc(F)cc1,-3.8%,?,.,21.9%[12.7 µM],.,?
C/C(=N\NC(=O)c1ccncc1)c1ccc2ccccc2c1O,3.4%[13.5 µM],.,.,.,.,.
O=C(NC(CO)(CO)CO)c1coc(=O)c(Br)c1,-0.2%,12.2%,-9.0%,26.6%[2.33 µM],4.0%,?
COc1ccc(NC(=O)C(=O)NCCc2sc(-c3ccc(Cl)cc3)nc2C)cc1,.,?,.,4.2%[59 µM],-21.0%,.
Cc1ccc(N(CC2=NCCN2)c2cccc(O)c2)cc1,-14.0%,?,79.4µM*!,11.3%[12.7 µM],-5.5%,?
CCc1c(C)sc(NC(=O)c2cc(C)no2)c1C#N,12.6µM*,-12.7%,?,12.6µM*,-25.7%,-4.2%
COc1ccc(CNC(=O)C2CCCN(Cc3nc(-c4cccc(C)c4)oc3C)C2)cc1 (stereo not drawn),?,.,56.2µM*,-6.8%[59 µM],24.9%,-10.5%
O=C(O)c1ccccc1NS(=O)(=O)c1ccc(F)c(Cl)c1,6.3%,.,.,.,.,.
CC(/C=C/c1ccc(N(C)C)cc1)=N\N=C1\NC(=O)CC(C(=O)Nc2ccccc2)S1 (stereo not drawn),?,?,9.0%,?,-31.9%,-0.9%
COc1ccc(NC(=O)CS(=O)CC(=O)N2CCN(C3CCCC3)CC2)cc1 (stereo not drawn),.,.,9.1%,-39.3%,-0.1%,.
COc1ccc2cc(C(=O)/C=C/c3cc(OC)c(O)c(OC)c3)ccc2c1,.,.,-29.8%,50.1µM*,21.3%,.
C/C(=N/NC(=O)COc1cc(C)ccc1C(C)C)C(=O)O,?,.,-13.1%,?,16.6%,-26.2%
CC1CCCN(C(=O)c2ccc(COc3ccccc3Br)cc2)C1 (stereo not drawn),25.1µM*,?,?,-26.8%[59 µM],-20.0%,-2.0%
N/C(=N\OC(=O)c1ccc(Br)o1)c1ccccn1,-1.9%,-12.5%[46 µM],-2.3%,20µM*,-15.0%,6.4%
O=C(NC1CCCCC1)c1ccc(N2CCOCC2)c([N+](=O)[O-])c1,.,.,6.4%,-3.4%,-20.6%,.
CCOC(=O)c1ccccc1NC(=O)CN(c1cccc(C)c1C)S(=O)(=O)c1ccccc1,.,.,.,?,-7.0%,.
O=C1CC(C(=O)N2CCN(c3ccccn3)CC2)CN1Cc1ccccc1Cl (stereo not drawn),.,.,.,13.1%[0.501 µM],.,.
CCOc1cc(N2CCOCC2)c(OCC)cc1NC(=O)C1CCCC1,-11.0%,13.3%,8.0%,7.94µM*,-18.2%,-3.6%
O=c1[nH]c2ccccc2c(O)c1O,0.562µM*,.,0.316µM*,0.708µM*,-4.9%,?
CNC(=O)CC1C(=O)N(c2ccc(F)cc2)C(=S)N1NC(=O)c1ccc(Cl)cc1 (stereo not drawn),.,.,16.6%,2.6%,-34.6%,.
